# Results from PubChem BioAssay (Tox21).
# Records with an inconclusive call do not appear. Entries that show only a call come without a potency. Activity calls are given as the source filed them. Calls follow the shape of the dose curve; as a rule, active = well fitted cell-killing curve with a large enough effect in the repeat runs; inconclusive = weak or mixed curves; inactive = flat fitted curve, though single readings scatter.
# Assay: qHTS assay to identify small molecule antagonists of the estrogen receptor beta (ER-beta) signaling pathway - cell viability counter screen (AID 1259382); also: nearly all actives have a fitted effect of over 55% in size
# Details: ER-beta-UAS-bla HEK293T viability, CellTiter-Glo luminescence, 16 h; series mostly up to 92.4 µM
# From the text: U.S. Tox21 Program National Center for Advancing Translational Sciences [NCATS] NIH Chemical Genomics Center [NCGC] U.S. Environmental Protection Agency [EPA] National Institutes of Environmental Health Sciences [NIEHS] National Toxicology Program [NTP] U.S. Food and Drug Administration [FDA] Tox21 Assay Overview: Estrogen receptor (ER), a nuclear hormone receptor, plays an important role in development, metabolic homeostasis and reproduction. Two subtypes of ER, ER-alpha and ER-beta, have similar expression patterns with some uniqueness in both types. Endocrine disrupting chemicals (EDCs) and their interactions with steroid hormone receptors like ER causes disruption of normal endocrine function. To identify the compounds that inhibit ER signaling, an ER-beta-UAS-bla GripTite cell line (Life Technologies, Madison, WI, USA) containing a beta-lactamase reporter gene under the control of an UAS response element was used to screen Tox21 10K compound library. The cytotoxicity of the Tox21 compound library against the ER-beta-bla cell line was tested in parallel by measuring the cell viability using CellTiter-Glo assay in the same wells.
# Tox21 Assay Protocol Summary: ER-beta-UAS-bla HEK293T cells were dispensed at 2,000 cells/4 uL of assay medium containing 2% charcoal stripped FBS per well into black wall/clear-bottom 1536-well plates using a Multidrop Combi (ThermoFisher Scientific, Waltham, MA) dispenser. After the assay plates were incubated at a 37C and 5% CO2 for 6 hr, 23 nL of compounds dissolved in DMSO, positive controls or DMSO only was transferred to the assay plate by a Pintool station (Kalypsys, San Diego, CA), followed by addition of 1 uL (1nM as final concentration) of 17-beta-estradiol (E2) in assay medium using a Flying Reagent Dispenser (FRD, Aurora Discovery, San Diego, CA). The plates were incubated at 37C and 5% CO2 for 16 hr. Then 1 uL of LiveBLAzer B/G FRET substrate was added using a Flying Reagent Dispenser, the plates were incubated at room temperature for 2 hours, and fluorescence intensity was measured by an Envision plate reader (PerkinElmer, Shelton, CT). For cell viability readout that measures cytotoxicity, 4 uL/well of CellTiter-Glo reagent was added into the assay plates using a FRD. After 30 min incubation at room temperature, the luminescence intensity in the plates was measured using a ViewLux (PerkinElmer) plate reader.
# Potency is read from the fitted curve at half-maximal effect.
row,SMILES,Potency
1,COc1cc(N)c(Cl)cc1C(=O)NC1CCN(CCCOc2ccc(F)cc2)CC1OC (stereo not given),inactive
2,CC(C)COCC(CN(Cc1ccccc1)c1ccccc1)N1CCCC1 (stereo not given),21.1 µM (active)
3,COc1cc(C(=O)NC2CCN(C)CC2)ccc1Nc1ncc2c(n1)N(C1CCCC1)CC(F)(F)C(=O)N2C,15.8 µM (active)
4,CN(C(=O)CN(CCO)CC(=O)N(C)C(C)(C)Cc1ccccc1)C(C)(C)Cc1ccccc1,inactive
5,C[C@]1(Cn2ccnn2)[C@H](C(=O)O)N2C(=O)C[C@H]2S1(=O)=O,inactive
6,CCOC(=O)c1ccc(OCCN2C[C@H](O)[C@@H](O)[C@H](O)[C@H]2CO)cc1,inactive
7,CCCCCC#CC(=O)OC,inactive
8,O=c1[nH]c2ccc(Cl)cc2o1,inactive
9,CC/C=C1/OC(=O)c2ccccc21,inactive
10,CC1=C(CC=O)C(C)(C)CCC1,inactive
11,CCOC(C)=O,inactive
12,Brc1cc2ccccc2c2ccccc12,inactive
13,CC1(C)[C@@H](OC(=O)CCC(=O)O)CC[C@]2(C)[C@H]3C(=O)C=C4[C@@H]5C[C@@](C)(C(=O)O)CC[C@]5(C)CC[C@@]4(C)[C@]3(C)CC[C@@H]12,inactive
14,CCC(C)(C)OC,inactive
15,O=C1c2ccccc2C(=O)c2c(O)c(O)cc(O)c21,inactive
16,CN1C(=O)OC(C)(C)C1=O,inactive
17,O=C(O)CCCCCCCCCCCBr,inactive
18,C1C[C@@H]2[C@H]3CC[C@H](C3)[C@@H]2C1,inactive
19,C=C/C(C)=C/C/C=C(\C)CCC=C(C)C,inactive
20,Oc1cccc(Nc2ccccc2)c1,inactive

row,SMILES,Potency
1,CCCCCCC(C)(C)C(=O)O,inactive
2,CN(C)CCC=C1c2ccccc2C=Cc2ccccc21,29.8 µM (active)
3,COC(=O)CCS,inactive
4,O=C1c2ccccc2C(=O)C1c1nc2ccccc2c(Br)c1O,inactive
5,Clc1ccc(Nc2nnc(Cc3ccncc3)c3ccccc23)cc1,inactive
6,C=CC(C)(CCC=C(C)C)OC(=O)CC(C)C (stereo not given),inactive
7,Cc1cccc(N(C)C(=S)Oc2ccc3c(c2)CCC3)c1,inactive
8,CCOC(=O)OC(C)OC(=O)[C@@H]1N2C(=O)[C@@H](NC(=O)[C@H](N)c3ccccc3)[C@H]2SC1(C)C (stereo not given in full),inactive
9,CCC1CO1 (stereo not given),inactive
10,CCC(OCCCOC)OC(C)=O (stereo not given),inactive
11,OCCN1CCN(CCCN2c3ccccc3Sc3ccc(Cl)cc32)CC1,13.3 µM (active)
12,CC[C@]1(O)C[C@H]2CN(CCc3c([nH]c4ccccc34)[C@@](C(=O)OC)(c3cc4c(cc3OC)N(C=O)[C@H]3[C@@](O)(C(=O)OC)[C@H](OC(C)=O)[C@]5(CC)C=CCN6CC[C@]43[C@@H]65)C2)C1,inactive
13,CC1(C)[C@H](C(=O)O)N2C(=O)C[C@H]2S1(=O)=O,inactive
14,C[C@@H](CN(C)C)CN1c2ccccc2Sc2ccccc21,21.1 µM (active)
15,O=C1Cc2ccccc2N1c1c(Cl)cccc1Cl,inactive
16,C[C@@H](O)[C@H]1C(=O)N2C(C(=O)O)=C([C@H]3CCCO3)S[C@H]12,inactive
17,CCOC(=O)c1ccc(C#Cc2ccc3c(c2)C(C)(C)CCS3)nc1,inactive
18,CC(C)=CC(=O)C=C(C)C,inactive
19,CCCCCCCCN,inactive
20,O=[N+]([O-])c1ccc(Nc2ccc(Nc3ccccc3)c(S(=O)(=O)O)c2)c([N+](=O)[O-])c1,inactive
